# Measurements as given in PubChem BioAssay (NCI).
# The panel holds about 83,000 compounds, 20% with a hit somewhere; the sample as a whole holds those more often.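 Cell lines were cultured in 96-well plates, exposed to a single compound concentration, and assessed for percent growth 48 hours later.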 Activity calls are given as the source filed them. The calls were made as follows: active = growth percent below 10; inactive = the rest.
# Test system: HL-60(TB) leukemia
# Experiment: NCI-60 one-dose screen, 48 h (100 = growth as untreated, 0 = no growth, -100 = all killed)
# Details: 10 µM unless noted
row,Compound,growth
1,COc1cccc(-c2nc3sccn3c2-c2ccnc(NCCNS(=O)(=O)c3ccc(C(F)(F)F)cc3)c2)c1,14.9% (inactive)
2,CCC(=O)Nc1ccccc1C#C/C=C\C#Cc1ccccc1C(F)(F)F,17.3% (inactive)
3,CC1(C)N=C(N)N=C(N)N1c1cccc(CCc2ccccc2)c1,32.4% (inactive)
4,COCCn1cc(-c2csc(-c3c[nH]c4ccc(Br)cc34)n2)c2cccnc21,20.5% (inactive)
5,O=C(O)COc1ccc([N+](=O)[O-])cc1Cl,108% (inactive)
6,C/C=C(\C)C(C(=O)NC1CCCCC1)N(C(=O)C1CCc2cc(F)ccc2O1)c1ccc([N+](=O)[O-])cc1 (stereo unspecified),82.4% (inactive)
7,CN1CCN(CCOc2ccc(-c3cnc4c(-c5cccc(F)c5)cnn4c3)cc2)CC1,10.7% (inactive)
8,C=C(C)[C@@H]1CC[C@]2(C(=O)N3CCN(C)CC3)CC[C@]3(C)[C@H](CC[C@@H]4[C@@](C)(CCC(=O)O)[C@H](C(=C)C)CC[C@]43C)[C@@H]12,82.5% (inactive)
9,Cc1cc2nc3c4ccc(Br)cc4n(CCN(C)C)c3nc2cc1C,3.73% (active)
10,C=C1C[C@@]2(C)C(CC[C@]3(C)C2CC=C2C4CC(C)(C)C[C@@H](OC(=O)/C(C)=C\C)[C@]4(C(=O)O)CC[C@]23C)C(C)(C)C1=O (stereo partly specified),-32.4% (active)
11,CNC(=O)c1cc(Oc2ccc3nc(NC(=O)Nc4ccc(Cl)c(C(F)(F)F)c4)sc3c2)ccn1,97.2% (inactive)
12,COc1ccc2c(c1)C(=O)/C(=C/c1ccc(OCC(=O)Nc3nccs3)cc1)O2,-84.2% (active)
13,COC(=O)[C@@H](Cc1c[nH]c2ccccc12)NC(=O)/C=C/c1ccccc1,0.51% (active)
14,O=C(CN1N=C(c2ccc(F)cc2)CCC1=O)Nc1nccs1,95.3% (inactive)
15,Cc1cccc(Cc2cnc(NC(=O)CCCOc3ccc(Cl)cc3)s2)c1,-34.2% (active)
16,COc1cc2cc(c1Cl)N(C)C(=O)C[C@H](OC(=O)[C@H](C)N(C)C(=O)CCS)C[C@]1(C)O[C@H]1[C@H](C)[C@@H]1C[C@@](O)(NC(=O)O1)[C@H](OC)/C=C/C=C(\C)C2,-28% (active)
17,COc1cc(/C=C/C(=O)c2ccc(Nc3ncnc4ccccc34)cc2)cc(OC)c1,55.5% (inactive)
18,CO/C(=C1/NC(=O)C(Cc2ccc(O)c(Br)c2)N(C)C(=O)C(C)NC(=O)CCC/C=C(\C)CCC(C)OC1=O)c1ccccc1 (stereo unspecified),-58.6% (active)
19,C=C(C)[C@@H]1CC[C@]2(C(=O)O)CC[C@]3(C)[C@H](CC[C@@H]4[C@@]5(C)C[C@@H](CC#Cc6ccc(Br)cc6)C(=O)C(C)(C)[C@@H]5CC[C@]43C)[C@@H]12,47.7% (inactive)
20,Nc1ccc(-c2csc(-n3[nH]c(=O)ccc3=O)n2)cc1,97.1% (inactive)
21,COC(=O)c1c2c(c(C)[n+]([O-])c1C)C(=O)C=CC2=O,-7.95% (active)
22,CCC(CC)NCC(C)(C)O,97.7% (inactive)
23,COC(=O)c1[nH]cnc1/N=N/N(C)CCO,86.5% (inactive)
24,Cc1cc(O)c(C(C)C)cc1N=O,66.1% (inactive)
25,CCC(=O)Oc1ccc(OC)cc1,82.6% (inactive)
26,N#Cc1c(N)nn(C(=O)c2ccc(NC(=O)c3ccccn3)cc2)c1-c1ccc(Cl)cc1,69.1% (inactive)
